Consider eight compounds from PubChem BioAssay (NCI).

Test systems include DU-145 prostate; K-562 leukemia; MALME-3M melanoma; MDA-MB-231 breast; RXF 393 renal; SF-268 CNS; SF-295 CNS; UACC-257 melanoma; M14 melanoma; HCT-15 colon; HT29 colon; SNB-75 CNS; SNB-19 CNS; U251 CNS; PC-3 prostate; SK-MEL-5 melanoma; UACC-62 melanoma; LOX IMVI melanoma; SK-MEL-28 melanoma.
Test in all cases: NCI-60 one-dose screen, 48 h (100 = growth as untreated, 0 = no growth, -100 = all killed)
What all share (conditions): 10 µM unless noted

This is part of a sample that, as a whole, favours compounds with a hit. Of some 83,000 tested, about 20% had one in any assay.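 Results are percent growth after 48 hours of single-concentration exposure. 100 means growth as in untreated cells, lower positive values show inhibition; negative values down to -100 show cell death.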 Values without a mark were called inactive. The source made the active and inactive calls. How the source made its calls: active means growth percent below 10; inactive means the rest.

Take `O=C(/C=C/c1ccc(Cl)cc1)/C=C/c1cc2ccccc2[nH]c1=O`: the growth with DU-145 prostate was 79.3%; with K-562 leukemia it was 10.1%; with MALME-3M melanoma, 14.3%; with MDA-MB-231 breast, 63.8%; in the assay on RXF 393 renal it was 38.3%; in the assay on SF-268 CNS it was 45.2%. The growth is 102% in the assay on SF-295 CNS; 88.9% with UACC-257 melanoma; 60.3% with M14 melanoma; 69% in the assay on HCT-15 colon; -0.317% (active) in the assay on HT29 colon; 68.8% with SNB-75 CNS. For the same compound, the growth was 83.4% with SNB-19 CNS; 11.7% in the assay on U251 CNS; 48.8% with PC-3 prostate; 75.2% in the assay with SK-MEL-5 melanoma; 52.9% with UACC-62 melanoma; -44.5% (active) with LOX IMVI melanoma. Moreover, the growth in the assay on SK-MEL-28 melanoma was 76.1%.
In the case of `COc1cc2nc3cc([N+](=O)[O-])ccc3c(NCCCNCC(C)(C)O)c2cc1OC`, the growth with DU-145 prostate was -34.3% (active); with K-562 leukemia, 0.851% (active); with MALME-3M melanoma, -81.8% (active); with MDA-MB-231 breast, -62.5% (active); with RXF 393 renal, -81.9% (active); with SF-268 CNS it was -57.4% (active). Besides, the growth was -41.2% (active) with SF-295 CNS; -64.2% (active) with UACC-257 melanoma; -77.3% (active) in the assay on M14 melanoma; 21.9% in the assay on HCT-15 colon; -52.4% (active) in the assay with HT29 colon; -96% (active) in the assay with SNB-75 CNS. Moreover, the growth in the assay with SNB-19 CNS is -26.1% (active); in the assay on U251 CNS, -68.9% (active); in the assay with PC-3 prostate, -61.8% (active); in the assay with SK-MEL-5 melanoma, -94.5% (active); with UACC-62 melanoma it was -76.1% (active); with LOX IMVI melanoma, -58.4% (active). Also, the growth with SK-MEL-28 melanoma is -64% (active).
In the case of `COc1cnc2c(c1)C(=O)c1c-2n(CCCN2CCCC2)c(=O)c2cc([N+](=O)[O-])ccc12`, the growth was 3.15% (active) in the assay with DU-145 prostate; -12.1% (active) in the assay on K-562 leukemia; -20.2% (active) in the assay with MALME-3M melanoma; -49.1% (active) in the assay on MDA-MB-231 breast; -88.7% (active) with RXF 393 renal; 17.1% in the assay on SF-268 CNS. The growth with SF-295 CNS was -6.13% (active); in the assay with UACC-257 melanoma it was -8.07% (active); in the assay on M14 melanoma, 0.878% (active); in the assay on HCT-15 colon it was 20.3%; in the assay on HT29 colon it was -59.4% (active); in the assay on SNB-75 CNS, -3.27% (active). Moreover, the growth in the assay with SNB-19 CNS was 19.8%; with U251 CNS, -64.8% (active); with PC-3 prostate, 15.6%; in the assay on SK-MEL-5 melanoma it was -96.8% (active); with UACC-62 melanoma it was -67.5% (active); in the assay on LOX IMVI melanoma, -82.3% (active). Also, the growth with SK-MEL-28 melanoma is 29.3%.
For `CC/C(=C(\c1ccc(O)cc1)c1ccc(OCCN(C)CCN(C)C(=O)CCCCC(=O)c2c(C)[nH]c(/C=C3\N=C(c4ccc[nH]4)C=C3OC)c2C)cc1)c1ccccc1`, the growth in the assay with DU-145 prostate is 65.8%; in the assay on K-562 leukemia, 42.9%; in the assay on MALME-3M melanoma it was 116%; with MDA-MB-231 breast, 35.1%; in the assay on RXF 393 renal, 83%; in the assay on SF-268 CNS, 75.9%. In addition, the growth in the assay on SF-295 CNS was 89.2%; in the assay with UACC-257 melanoma, 99.8%; with M14 melanoma it was 39.7%; in the assay on HCT-15 colon it was 60%; in the assay on HT29 colon it was 29.3%; with SNB-75 CNS it was 105%. Besides, the growth was 114% in the assay on SNB-19 CNS; 72% with U251 CNS; 61.2% in the assay with PC-3 prostate; 77.8% with SK-MEL-5 melanoma; 95.4% in the assay on UACC-62 melanoma; 44.9% with LOX IMVI melanoma. In addition, the growth in the assay on SK-MEL-28 melanoma was 89.7%.
For `Cc1[nH]n(-c2ccccc2)c2nc3nncc3c(-c3ccc(Cl)cc3)c12`, the growth is 103% in the assay on DU-145 prostate; 95.8% with K-562 leukemia; 132% in the assay with MALME-3M melanoma; 106% in the assay with MDA-MB-231 breast; 107% with RXF 393 renal; 98.9% with SF-268 CNS. The growth with SF-295 CNS is 105%; in the assay with UACC-257 melanoma, 101%; in the assay on M14 melanoma, 114%; with HCT-15 colon, 94.1%; in the assay on HT29 colon, 79.7%; in the assay on SNB-75 CNS it was 104%. The growth was 100% in the assay with SNB-19 CNS; 99.2% in the assay on U251 CNS; 73.1% with PC-3 prostate; 104% in the assay on SK-MEL-5 melanoma; 91.5% with UACC-62 melanoma; 89% in the assay on LOX IMVI melanoma. Also, in the assay on SK-MEL-28 melanoma, the growth is 104%.
Consider `ClC1=C2NC=NC2n2c(nnc2-c2ccc(Cl)cc2)N1` (configuration not stated), for which the growth with DU-145 prostate was 112%; in the assay on K-562 leukemia it was 91.1%; in the assay with MALME-3M melanoma, 129%; with MDA-MB-231 breast, 95.6%; with RXF 393 renal, 101%; with SF-268 CNS it was 111%. Also, the growth with SF-295 CNS is 97.8%; in the assay on UACC-257 melanoma it was 101%; with M14 melanoma, 102%; in the assay with HCT-15 colon it was 96.4%; in the assay on HT29 colon, 91.5%; with SNB-75 CNS, 107%. The growth in the assay on SNB-19 CNS is 92.7%; in the assay on U251 CNS, 89.6%; in the assay with PC-3 prostate, 89.9%; in the assay on SK-MEL-5 melanoma, 96.9%; in the assay with UACC-62 melanoma, 92.1%; in the assay with LOX IMVI melanoma, 108%. Also, the growth in the assay with SK-MEL-28 melanoma was 102%.
`O=C(NCc1cccc(C(F)(F)F)c1)[C@H](CCC(=O)N1CCN(C2CCCCC2)CC1)N1C(=O)[C@@H](N2C(=O)OC[C@@H]2c2ccccc2)[C@H]1/C(Cl)=C/c1ccccc1`: the growth with DU-145 prostate is 60.7%; with K-562 leukemia, 31.5%; in the assay with MALME-3M melanoma, 47.8%; with MDA-MB-231 breast, 33.1%; in the assay with RXF 393 renal, 52.2%; in the assay with SF-268 CNS it was 31%. Besides, the growth in the assay with SF-295 CNS is 46.5%; in the assay with UACC-257 melanoma, 24.9%; in the assay with M14 melanoma it was 37.9%; with HCT-15 colon, 31.8%; in the assay on HT29 colon, 2.23% (active); in the assay with SNB-75 CNS, 58.5%. Besides, the growth with SNB-19 CNS was 39.4%; in the assay with U251 CNS, 28.1%; with PC-3 prostate, 21.7%; in the assay with SK-MEL-5 melanoma, -59.5% (active); with UACC-62 melanoma, 60.3%; in the assay with LOX IMVI melanoma, 19.9%. Further, the growth in the assay with SK-MEL-28 melanoma is 18.6%.
Turning to `CCCCNC(=O)NS(=O)(=O)c1ccc(N2N=C(c3cc(C)ccc3C)CC2c2cc(OC)c(OC)c(OC)c2)cc1` (configuration not stated), the growth in the assay with DU-145 prostate was 88.9%; with K-562 leukemia it was 36.1%; in the assay on MALME-3M melanoma, 25.3%; in the assay on MDA-MB-231 breast it was 79.4%; in the assay on RXF 393 renal, 44.7%; in the assay on SF-268 CNS, 66%. The growth was 8.51% (active) in the assay on SF-295 CNS; 59.3% with UACC-257 melanoma; 8.53% (active) in the assay on M14 melanoma; 48.6% in the assay on HCT-15 colon; 72.2% in the assay on HT29 colon; 51.1% with SNB-75 CNS. The growth was 68% with SNB-19 CNS; 51.3% in the assay with U251 CNS; 36.9% in the assay with PC-3 prostate; 6.28% (active) with SK-MEL-5 melanoma; 49.5% in the assay on UACC-62 melanoma; 9.68% (active) in the assay on LOX IMVI melanoma. The growth in the assay on SK-MEL-28 melanoma is 18.6%.
